The list is not random: actives were taken first. Their share in the collection is about 12%.
Sfp PPTase inh: inhibitors of Bacillus subtilis Sfp phosphopantetheinyl transferase | Q9F4F7 | Biochemical Sfp PPTase activity, qHTS | Potency, µM, inactives show largest response in the series, negative = inhibition, actives largely listed as inhibitors | hit rate 3.5% among 310,000;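 further: the enzyme is Sfp with the accession as filed and its product quenches rhodamine fluorescence; 0% = enzyme reaction without inhibitor and -100% = no enzyme wells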
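Fluorescence-quenching assay: 15 nM Sfp-PPTase preincubated 15 min at room temperature with compound, then 5 uM rhodamine-CoA and 12.5 uM BHQ-2-labelled YbbR peptide added. Fluorescence (ex 525/em 598 nm) read at start and after 30 min; difference gives rate.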
JMJD2A Tudor: JMJD2A Tudor domain (human) inhibition; O75164; AlphaScreen JMJD2A-Tudor / H3K4me3 peptide binding; Potency, µM (top dose mostly 114 µM), for inactives: top-dose activity change, negative = inhibition, most hits filed as inhibitors; hit rate 4.4% among 390,000; AID 504339; further: on the % scale 0 is the no-effect control and ±100 the full control effect; nearly all actives have a fitted effect of over 50% in size
Target sequence (O75164 whole entry, looked up, the tested form may be a part): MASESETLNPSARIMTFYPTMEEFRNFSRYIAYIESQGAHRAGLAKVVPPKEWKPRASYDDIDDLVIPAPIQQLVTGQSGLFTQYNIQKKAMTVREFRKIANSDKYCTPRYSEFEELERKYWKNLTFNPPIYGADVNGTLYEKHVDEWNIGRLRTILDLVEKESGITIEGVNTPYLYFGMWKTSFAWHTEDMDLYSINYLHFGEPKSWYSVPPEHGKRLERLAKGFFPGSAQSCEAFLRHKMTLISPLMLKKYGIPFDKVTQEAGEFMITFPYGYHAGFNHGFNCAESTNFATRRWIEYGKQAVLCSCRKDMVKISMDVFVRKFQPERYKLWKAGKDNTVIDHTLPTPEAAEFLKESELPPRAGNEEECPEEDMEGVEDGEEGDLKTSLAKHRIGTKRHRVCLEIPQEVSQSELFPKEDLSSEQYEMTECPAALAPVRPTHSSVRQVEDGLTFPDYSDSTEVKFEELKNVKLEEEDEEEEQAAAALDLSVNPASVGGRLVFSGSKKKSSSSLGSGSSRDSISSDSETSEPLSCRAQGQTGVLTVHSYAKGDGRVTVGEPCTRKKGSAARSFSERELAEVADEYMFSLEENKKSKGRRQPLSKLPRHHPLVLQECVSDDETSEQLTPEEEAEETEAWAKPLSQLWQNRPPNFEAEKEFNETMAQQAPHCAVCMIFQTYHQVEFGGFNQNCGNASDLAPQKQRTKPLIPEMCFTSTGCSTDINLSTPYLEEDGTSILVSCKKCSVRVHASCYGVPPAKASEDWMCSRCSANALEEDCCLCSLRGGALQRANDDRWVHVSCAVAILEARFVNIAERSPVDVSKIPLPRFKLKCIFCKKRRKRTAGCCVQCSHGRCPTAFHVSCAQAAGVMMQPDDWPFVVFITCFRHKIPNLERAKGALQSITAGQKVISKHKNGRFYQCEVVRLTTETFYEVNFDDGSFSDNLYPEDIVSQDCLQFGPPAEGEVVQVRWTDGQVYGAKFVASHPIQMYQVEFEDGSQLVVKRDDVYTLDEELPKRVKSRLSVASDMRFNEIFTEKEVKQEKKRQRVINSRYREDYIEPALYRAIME
HP1b chromo inh: inhibitors of HP1-beta chromodomain binding to methylated histone tails; Potency, µM (series often up to 114 µM), without a hit: at the top dose activity change, negative = inhibition, usual class: inhibitors; hit rate 0.56% among 390,000; AlphaScreen HP1-beta / biotin-H3K9me3 peptide binding; further: nearly all actives have a fitted effect of over 70% in size
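Compound inhibition of the preformed complex between 50 nM HP1-beta and 50 nM biotinylated H3K9me3 peptide was read by AlphaScreen. Buffer was PBS pH 7.4 with 0.01% Tween-20. Incubations ran 30 min at room temperature, with 10 ug/mL donor/acceptor beads.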
BAZ2B block: BAZ2B (human) inhibition; Q9UIF8; AlphaScreen BAZ2B-H3K14Ac peptide displacement; Potency, µM (top dose mostly 114 µM), for inactives: at the top dose activity change, negative = inhibition, actives largely listed as inhibitors; hit rate 4.4% among 360,000; further: on the % scale 0 is the no-effect control and ±100 the full control effect; nearly all actives have a fitted effect of over 60% in size
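AlphaScreen displacement of biotin-H3(5-23)K14Ac peptide (50 nM final) from BAZ2B (50 nM final) in PBS pH 7.4, 0.01% Tween-20; complex preformed 30 min RT, then compounds (top 110 uM) 30 min RT, beads 20 min dark.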
G9a inh: G9a (human) methyltransferase inhibition; G9a H3K9 monomethylation, AlphaScreen, 2 h; Potency, µM (top dose mostly 102 µM), for the others: top-dose activity, negative = inhibition, usual class: inhibitors; hit rate 8.8% among 350,000; further: on the % scale 0 is the no-effect control and ±100 the full control effect; nearly all actives have a fitted effect of over 75% in size
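Readings reflect AlphaScreen signal from monomethyl-H3K9 antibody detection. HMT at 20 nM; substrate b-H3K9 500 nM; cofactor SAM 20 uM; 2 h RT reaction; compounds tested as titrations in qHTS with 15 min preincubation.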
An asterisk follows results filed as active; ? = inconclusive; nt = no result shown; [ ] = remark or other dose. The call rests on the fitted dose curve; in most records, active means well fitted curve in the direction sought with a large enough effect; inconclusive means small, poorly fitted or top-dose-only effect, or another doubt; inactive means no such curve, though single readings can be large; an effect the other way counts as inactive or inconclusive. Potency means the concentration at half of the fitted maximal effect.

SMILES | Sfp PPTase inh | JMJD2A Tudor | HP1b chromo inh | BAZ2B block | G9a inh
Nc1cccc(S(=O)(=O)c2cccc(N)c2)c1 | 11% | -6% | 22% | -3% | 16%
O=C(COC(=O)c1ccc2ccccc2c1O)NCC(F)(F)F | 9% | ? | -8% | 79µM* | -13%
CC(=O)NCc1ccc(C(=O)CSc2nnc(C3CC3)n2C2CC2)cc1 | nt | 22µM* | 1% | -4% | ?
COc1ccc(CNC(=O)c2ccc3[nH]c(C)c(C)c3c2)c(OC)c1 | nt | ? | -1% | ? | -44%[59 µM]
CC(=O)c1cc(-c2ccccc2)n(CCC(=O)NC2CCCCCCC2)c1C | -15% | -30% | -28% | 50µM* | 1%[59 µM]
Cc1ccc2c(c1)c(N=Nc1cccc(C(=O)O)c1)c(O)n2C | 13% | -12% | -5% | ? | 35µM*
Cn1c(=O)n(C)c2cc(/C=N/NC(N)=S)ccc21 | 32µM* | -10%[57.1 µM] | -9% | -37% | 20µM*
COc1ccccc1-c1cc(C(F)(F)F)nc(S(=O)(=O)CCCC(=O)N2CCOCC2)n1 | 0% | -5%[11.4 µM] | -1% | 11% | -4%[12.7 µM]
CSc1nnc2n(-c3cccc(C)c3)c(=O)c3c4c(sc3n12)CCCC4 | nt | -9% | 27% | 0% | -44%[59 µM]
CN(C)CCCNC(=S)N(Cc1cccs1)Cc1cc2cc3c(cc2[nH]c1=O)OCCO3 | -14% | -32% | -24% | -18% | -34%
O=C(CSc1nnc(SCc2ccccc2)s1)NNC(=S)Nc1ccccc1 | -17% | -23% | -38% | -22% | 2.2µM*
COc1ccc(/C=N/NC(=O)c2ccc(Br)cc2)c(OC)c1 | 9% | -14% | 30% | -15% | 14%
CCOc1ccc(C2C(C#N)=C(N)SC(N)=C2C#N)c(OCC)c1 | 16µM* | ? | -21% | -38% | 14µM*
Cn1nc(-c2ccccc2)c(C(=O)NC(C(=O)O)c2ccccc2)c1Cl (centres undefined) | 1% | -12% | 23% | 50µM* | nt
O=S(=O)(c1cccc2nsnc12)N1CCN(C/C=C/c2ccccc2)CC1 | 6% | ? | -24% | ? | ?
CCN(C[C@H]1N[C@@](C)(C(=O)OC)[C@H]2C(=O)N(C)C(=O)[C@@H]12)S(=O)(=O)c1ccc(C)cc1 | nt | -30% | 41% | nt | nt
CCOC(=O)Cn1nnnc1CN(Cc1ccc(OC)cc1)Cc1cc2cc(CC)ccc2[nH]c1=O | 18µM* | -26% | -4% | -22% | ?
Cc1cc(C(=O)NNC(=O)c2ccc(F)cc2)c(C)s1 | nt | -9% | 22% | nt | nt
Cc1cccc(N(C)C(=O)CCS(=O)(=O)c2ccc3c(c2)oc(=O)n3C)c1 | nt | -22% | 0% | 0%[57.1 µM] | 2.8µM*
Cn1c(Cc2ccccc2)nnc1SCCC(=O)Nc1ccccc1 | -9% | -8% | 7% | 14% | 7.9µM*
CN(C)S(=O)(=O)c1ccc(/C(O)=C2/C(=O)C(=O)N(Cc3cccnc3)C2c2ccncc2)cc1 (centres undefined) | -19% | -23% | 20% | -4% | 16µM*
O=S(=O)(c1ccc(F)cc1)N1CCN(CC(O)COCc2ccccc2)CC1 (centres undefined) | nt | 5.6µM* | ? | nt | nt
CNC(=S)N/N=C/c1ccc(-c2ccc(C(=O)O)cc2)o1 | 45µM* | -4%[11.4 µM] | ? | ? | nt
Cc1ccccc1OCC(=O)Nc1nnc(S(=O)(=O)N(C)c2ccccc2)s1 | nt | -24% | -5% | ? | ?
COc1ccc(C(=O)NNC(=O)CCc2nc3ccccc3c(=O)[nH]2)cc1 | nt | -8% | 32% | nt | nt
SMILES | Sfp PPTase inh | JMJD2A Tudor | HP1b chromo inh | BAZ2B block | G9a inh
COc1ccccc1NC(=O)CCN1C(=O)/C(=C/c2cc(OC)c(OC)c(OC)c2)SC1=S | 45µM* | -5% | 38% | 2% | -9%[0.501 µM]
CCn1cc(S(=O)(=O)NCc2ccccc2Br)cn1 | 14% | -7% | 11% | 0% | 30%
Cc1ccc(C(=O)N/C(=C\c2ccc(-c3ccccc3[N+](=O)[O-])o2)C(=O)NCCN(C)C)cc1 | 40µM* | 56µM* | ? | -6% | nt
CC1=C(C#N)C(c2cccnc2)C2=C(N1)c1ccccc1C2=O (centres undefined) | 16% | -9% | 12% | -35% | 35µM*
Cc1cc(O)c2ccccc2c1O | -8% | nt | nt | nt | ?
Brc1cccc(-c2nnc3n2CCCCC3)c1 | 18% | -13%[11.4 µM] | 36% | 5% | 18%[59 µM]
Cc1cccc(NC(=O)c2cc(S(=O)(=O)N3CCN(c4ccccc4F)CC3)ccc2F)c1C | nt | -22% | 9% | 2% | 4%[59 µM]
CC(=O)N1CCN(C(=S)NC(=O)c2ccc(S(=O)(=O)N3CCOCC3)cc2)CC1 | ? | 50µM* | -27% | 50µM* | ?
CN(C)c1ccc(C(=O)NCCCSc2ccccc2)cc1 | 0% | ? | -4% | ? | ?
CN1C(=O)NC(NC(=O)C2CCCCC2)(C(F)(F)F)C1=O (centres undefined) | 12% | -8% | 26% | -2% | 15%[12.7 µM]
COc1ccccc1CNC(=O)c1cn(C)c(=O)c2cc(OC)c(OC)cc12 | -4% | 13µM* | 2% | -12% | -7%
CCOC(=O)c1c(NC(=O)Nc2ccccc2)sc(C)c1C | -9% | -20% | -17% | -6% | 40µM*
Cc1ccc(-n2[nH]c(=O)c3cccnc32)cc1 | 18% | -11% | 15% | -6% | ?
C/C(=N\Nc1nc(C)cc(-c2ccccc2)n1)c1ccc(C)o1 | 1% | -26% | 18% | ? | 15%
COc1cc(NS(=O)(=O)c2ccc(NC(=S)NC(=O)/C=C/c3ccco3)cc2)ncn1 | -27% | 18µM* | ? | -35% | ?
Cc1ccc(CNC(=O)c2cc(C)nc3c2c(C)nn3-c2ccc(C)cc2)cc1 | nt | 2% | 32% | 10%[57.1 µM] | -3%[59 µM]
C[C@H]1CCC/C=C/[C@@H]2C[C@H](O)C[C@H]2[C@H](O)[C@H](S(=O)c2ccc(O)cc2)CC(=O)O1 (some centres undefined) | nt | 40µM* | ? | nt | nt
CC(=O)c1ccc(NC(=S)NNC(=O)c2ccccc2[N+](=O)[O-])cc1 | -21% | -10%[57.1 µM] | -10% | 50µM* | ?
